A selection: hits, their analogues and other compounds. The true share with any hit is near 1.2%.
sEH activator – soluble epoxide hydrolase activators, primary screen, biochemical, human sEH | purified human sEH enzymatic activity, activator screen | activation, % at 2 µM | 0.04% of 91,000 active | AID 717, 2007; in the data active means activation above about 37%
Target sequence (P34913 whole entry, looked up): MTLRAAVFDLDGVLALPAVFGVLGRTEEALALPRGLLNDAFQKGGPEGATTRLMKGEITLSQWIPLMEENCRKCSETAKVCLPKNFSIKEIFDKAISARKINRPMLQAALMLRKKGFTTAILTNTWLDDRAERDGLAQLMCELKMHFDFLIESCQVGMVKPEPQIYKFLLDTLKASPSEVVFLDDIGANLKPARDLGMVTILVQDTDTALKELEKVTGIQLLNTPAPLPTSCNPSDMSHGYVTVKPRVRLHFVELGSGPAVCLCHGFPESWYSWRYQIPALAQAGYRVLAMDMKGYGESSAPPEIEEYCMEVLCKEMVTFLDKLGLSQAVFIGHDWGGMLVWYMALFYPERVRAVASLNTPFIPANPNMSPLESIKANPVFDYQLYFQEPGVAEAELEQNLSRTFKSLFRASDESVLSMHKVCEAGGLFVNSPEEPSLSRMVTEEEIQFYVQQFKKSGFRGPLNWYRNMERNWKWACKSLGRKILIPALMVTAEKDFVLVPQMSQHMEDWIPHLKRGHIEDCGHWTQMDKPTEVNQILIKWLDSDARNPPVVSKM
sEH inh – soluble epoxide hydrolase inhibitors, primary screen, biochemical, human sEH; Bifunctional epoxide hydrolase 2 (Homo sapiens), P34913; recombinant human sEH enzymatic activity assay; inhibition, % at 2 µM; 0.34% of 91,000 active; AID 707, 2007; in the data active means inhibition above about 80%
IL1B cytotox – cytotoxicity in IL-1B stimulated HUVEC, primary screen, cytotoxicity control for IL-1B NFkB translocation project, imaging, Hoechst nuclear count, IL-1B stimulus; cell count reduction, % at 2 µM; HUVEC cell count loss; 0.41% of 94,000 active;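 active means cell count reduction more than 3 SD above the screen-wide mean, cut at about 70% in these data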;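 further: normalized per plate to untreated control cells as the no-loss baseline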
IL1B NFkB pot – enhancers of NFkB p65 translocation in HUVEC – imaging, IL-1B stimulus, high-content imaging, primary screen; HUVEC IL-1B NFkB p65 nuclear translocation imaging; AID 819, 2007; 0.3% of 94,000 active; activation, % at 2 µM;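 active means activation above 40%, about the mean plus 3 SD, also judged a hit on visual image review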;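 further: percent activation is computed from the nuclear over cytoplasmic p65 intensity ratio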
NFkB transloc inh – inhibitors of IL-1B driven NFkB p65 nuclear import, primary screen, imaging, HUVEC, IL-1B stimulus, high-content imaging; HUVEC IL-1B NFkB p65 nuclear translocation imaging; inhibition, % at 2 µM; 0.43% of 94,000 active; AID 796, 2007;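 active means inhibition above about 30% together with a positive call from visual inspection of the well image, limit read from the data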;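 further: nuclear over cytoplasmic p65 intensity ratio measured by imaging; 0% = IL-1B stimulated DMSO wells and 100% = unstimulated DMSO wells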
* hit, by the source's call; nt = no result given.

SMILES | sEH activator | sEH inh | IL1B cytotox | IL1B NFkB pot | NFkB transloc inh
O=C(NNS(=O)(=O)c1ccc(Br)cc1)c1ccncc1 | 1 | 3 | 7 | -35 | 35*
Cc1ccc(CNC(=O)C(Cc2ccccc2)NS(=O)(=O)c2cccs2)cc1 (stereo not drawn) | 1 | 1 | -4 | -33 | 33*
CC(=O)CC(c1ccccc1)S(=O)(=O)c1ccc(C)cc1 (stereo not drawn) | -9 | 11 | -17 | 4 | -4
COc1ccc(NS(=O)(=O)c2ccc(OCC(=O)N3CCOCC3)cc2)cc1 | 4 | -4 | -29 | -31 | 31*
CC(C)CC(=O)CN1C(=O)C2(OCCO2)c2ccccc21 | 0 | 3 | 77* | 12 | -12
CCN1CCCC1Cn1cnc2c([nH]c3cccc(Cl)c32)c1=O (stereo not drawn) | -6 | 4 | -11 | -30 | 30*
CC1CCN(C(=O)COC(=O)c2cc(Cl)cc(Cl)c2N)CC1 | -6 | 6 | 0 | -3 | 3
CC(C)(C)c1nc2ccccc2[nH]1 | 4 | -6 | -9 | 48* | -48
Cc1cccc(N2CCN(C(=O)c3cccc(N4C(=O)C5CC=CC(C)C5C4=O)c3)CC2)c1C (stereo not drawn) | -5 | 8 | 3 | 9 | -9
CN(C)C(=O)C1(c2ccccc2)CCN(S(=O)(=O)c2ccccc2)CC1 | -17 | 22 | 90* | 26 | -26
CC(NC(=O)NC12CC3CC(CC(C3)C1)C2)C1CCCO1 (stereo not drawn) | -90 | 90* | -26 | 15 | -15
Cc1ccc(C)c(Cn2nnc3c(=O)[nH]c(C4CCCN(C(=O)CC(C)C)C4)nc32)c1 (stereo not drawn) | 12 | -11 | 7 | 8 | -8
C=C(Cl)COc1cc(C)cc2oc(=O)cc(CC)c12 | 20 | -19 | -1 | -47 | 47*
O=C(Nc1ccc(Cc2ccncc2)cc1)C1CC1 | -12 | 10 | -5 | 13 | -13
O=C(CCC1CCCCC1)Nc1c2c(nn1-c1ccc(F)cc1)CS(=O)C2 (stereo not drawn) | 6 | -6 | 76* | -5 | 5
CCc1ccc(NC(=O)CCNS(=O)(=O)c2cccc3nsnc23)cc1 | -6 | 3 | nt | nt | nt
O=C(CSc1ncn[nH]1)Nc1ccc(S(=O)(=O)N2CCCC2)cc1 | -24 | 26 | -6 | 3 | -3
CCCC(=O)Nc1ccc2oc(-c3ccncc3)nc2c1 | -15 | 14 | -80 | 0 | 0
O=C(CSc1nnc(-c2ccco2)n1-c1ccccc1)N1CCOCC1 | 20 | -21 | -71 | 10 | -10
Fc1ccccc1CSc1nnc(-c2ccccc2)o1 | 7 | -7 | 92* | 14 | -14
CNC(=O)c1sc(N2N=C3/C(=C/c4ccccc4)CCCC3C2c2ccccc2)nc1C (stereo not drawn) | 9 | -7 | -9 | 7 | -13
O=C(Nc1ccc(N2CCOCC2)c(Cl)c1)c1ccccc1F | -3 | 1 | -6 | 13 | -13
c1ccc(-c2nnc(-c3cccc(-c4nnc(-c5ccccc5)o4)c3)o2)cc1 | 2 | 1 | 11 | -9 | 9
COc1ccc(NC(=S)NC(NC(=O)c2ccc(Cl)cc2Cl)C(Cl)(Cl)Cl)c([N+](=O)[O-])c1 (stereo not drawn) | -14 | 13 | -5 | -5 | 5
CCN(CCCNC(=O)C1CCN(S(=O)(=O)c2cnc[nH]2)CC1)c1cccc(C)c1 | nt | nt | -2 | -14 | 14
SMILES | sEH activator | sEH inh | IL1B cytotox | IL1B NFkB pot | NFkB transloc inh
COc1ccc(N2CCC(CNC(=O)Nc3cccc(OC)c3)C2)cc1 (stereo not drawn) | -86 | 86* | nt | nt | nt
CC(C)(C)NS(=O)(=O)c1ccc(CCC(=O)NCc2cccnc2)cc1 | 16 | -16 | 0 | 10 | -10
CC(NC(=O)c1ccco1)c1cccc2ccccc12 (stereo not drawn) | 14 | -15 | 78* | -98 | 98*
O=C(Nc1ccc2c(c1)OCCO2)C1CCC1 | -1 | 3 | -32 | -23 | 23
O=S(=O)(/N=C(/c1ccc(Cl)cc1)N1CCOCC1)c1ccc(Cl)cc1 | 9 | -5 | -9 | 5 | -5
COc1cccc(NC(=O)NCCCN2CCN(c3ccc(F)cc3)CC2)c1 | -27 | 25 | -12 | -6 | 6
COC(=O)c1cn(C(=O)c2cccs2)c2ccccc12 | -4 | 4 | 95* | -10 | 10
